Shown are actives, neighbours in structure and some others; about 3.4% of the full set was active somewhere.
proKLK7 act = proKLK7 (human) activation, primary screen; P49862; purified proKLK7, EDANS-DABCYL substrate fluorescence; 100% is mature enzyme control, 0% vehicle; activation, % at 7 µM; 370,000 tested, 0.9% active; AID 652039;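 active = activation above the mean of all tested compounds plus 3 SD, computed per campaign excluding outliers beyond control limits, cut at about 13% in these data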
ADAM17 inh = inhibits human ADAM17; P78536; recombinant ADAM17, EDANS/DABCYL FRET peptide cleavage; inhibition, % at 6.95 µM; 370,000 tested, 0.83% active; AID 720648;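 active = inhibition above the mean of compounds lying between control limits plus 3 SD, set per campaign, cut at about 8.5% in these data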;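 also: 0% = DMSO-only wells as the low control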
HGIII-sPLA2 inh = Blocks human group III sPLA2 activity; Q9NZ20; QFRET BODIPY PC-A2 liposome hydrolysis, fluorescence; inhibition, % at 12.2 µM; 370,000 tested, 0.56% active; AID 743126;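 active = inhibition above mean plus 3 SD of compounds lying within the high and low control bounds, cut at about 19% in these data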;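 also: 0% = median of test compound wells and 100% = no enzyme DMSO wells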
ADAM10 inh = inhibitors of human ADAM10; recombinant ADAM10, EDANS/DABCYL FRET peptide cleavage, 3 h; inhibition, % at 7 µM; 370,000 tested, 0.62% active; AID 720582;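 active = inhibition above a per-campaign cutoff equal to the mean of compounds falling between control-based bounds plus 3 SD, cut at about 20% in these data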;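 also: 0% = DMSO wells while the 100% control is not disclosed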
Target sequence (O14672 214-748 limits assumed): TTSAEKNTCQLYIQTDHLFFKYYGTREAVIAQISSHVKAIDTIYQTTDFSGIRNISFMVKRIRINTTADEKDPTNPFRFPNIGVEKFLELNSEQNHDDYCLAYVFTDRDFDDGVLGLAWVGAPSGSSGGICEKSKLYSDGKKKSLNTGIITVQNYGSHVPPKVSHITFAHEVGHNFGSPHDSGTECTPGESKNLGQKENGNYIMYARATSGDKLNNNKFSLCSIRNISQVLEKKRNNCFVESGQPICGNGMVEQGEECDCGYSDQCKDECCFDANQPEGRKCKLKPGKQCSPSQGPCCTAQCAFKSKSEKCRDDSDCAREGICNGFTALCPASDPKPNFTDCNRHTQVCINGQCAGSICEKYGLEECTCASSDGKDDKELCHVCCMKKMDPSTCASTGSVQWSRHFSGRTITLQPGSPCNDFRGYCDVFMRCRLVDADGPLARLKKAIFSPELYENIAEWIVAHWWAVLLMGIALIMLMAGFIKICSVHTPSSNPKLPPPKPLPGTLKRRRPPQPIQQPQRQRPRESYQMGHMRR
PLC-gamma1 inh = PLC-gamma1 (human) inhibition, primary screen. inhibition, % at 12.2 µM. 370,000 tested, 0.84% active. purified PLC-gamma1, fluorogenic substrate, fluorescence; in the data active = inhibition above about 9.5%
PLC-beta3 inh = blocks human PLC-beta3 enzyme activity | Q01970 | Purified PLC-beta3, fluorogenic substrate, fluorescence | inhibition, % at 12.2 µM | 370,000 tested, 0.18% active;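 also: 0% = median of compound wells on plate and 100% = full blocker control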
PLCgamma1 ctr = PLC-gamma1 inhibition, counter-screen for PLC-beta3 hits | shares compounds with PLC-gamma1 inh | purified PLC-gamma1, fluorogenic substrate, fluorescence | inhibition, % at 12.3 µM | 3,300 tested, 3.1% active | AID 743258; in the data active = inhibition above about 9.5%
PLCbeta3 conf = confirmation of human PLC-beta3 inhibitors. shares compounds with PLC-gamma1 inh. purified PLC-beta3, fluorogenic substrate fluorescence. inhibition, % at 12.3 µM. 3,300 tested, 1% active
Starred values were filed as active, the others as inactive; i = inactive; . = no result shown. Rule as the data show it, unless noted: active = inhibition above about 11%; inactive = the rest.

SMILES	proKLK7 act	ADAM17 inh	HGIII-sPLA2 inh	ADAM10 inh	PLC-gamma1 inh	PLC-beta3 inh	PLCgamma1 ctr	PLCbeta3 conf
O=C(C[n+]1cccc(/C=N/O)c1)N1CCCCCC1	0	1	3	1	-1	2	.	.
O=C(O)CN1C(=O)C2C3CCC(C3)C2C1=O (configuration not stated)	-1	8	2	-4	14*	8	-5	-2
Clc1ccc(CNCC2CCCO2)c(Cl)c1 (configuration not stated)	0	4	4	11	10*	-1	0	2
CCCC(=O)OCC(=O)Nc1ccc(N=Nc2ccccc2)cc1	0	5	1	9	9.6*	9	3	2
CCc1cc(=O)oc2cc(C)c(CN3CCCC3)c(O)c12	-2	-1	0	-2	-32	-63	.	.
CCN(CC)C(=O)COC(=O)c1cc(-c2ccc(OC)cc2)nc2ccccc12	0	-137	-6	-317	i	-12	.	.
Cc1ccc(S(=O)(=O)N2O[C@@H](c3ccccc3)C[C@H]2CON2C(C)(C)CCCC2(C)C)cc1	.	3	11	4	11*	13*	0	-5
O=C(COC(=O)c1cnccn1)c1ccccc1	0	-2	12	-2	-1	12*	-4	0
COC(=O)c1ccc(CNCC(=O)Nc2ccc(C(=O)OC)cc2)cc1	-1	-2	-4	-4	-2	1	.	.
COC(=O)CNC(=O)C(NC(=O)OCc1ccccc1)C(C)C (configuration not stated)	0	0	6	2	-1	1	.	.
CC(C(=O)O)N1C(=O)/C(=C/C=C/c2ccco2)SC1=S (configuration not stated)	1	-5	-15	-13	37*	-3	20*	-14
O=C(COC(=O)c1ccc(O)cc1O)NC12CC3CC(CC(C3)C1)C2	0	-1	-39	3	7	-1	.	.
CCCCC(=O)NC(c1ccccc1)c1ccc2cccnc2c1O (configuration not stated)	-1	6	11	10	-9	-14	.	.
Cn1cccc1C(=O)N1CCN(S(=O)(=O)c2cccs2)CC1	0	-3	6	-5	-1	1	.	.
O=C(COC(=O)C1CCN(c2ccc(C(F)(F)F)cn2)CC1)Nc1ccc(Cl)cn1	0	0	-2	3	-3	-5	.	.
O=C(OCC(=O)C12CC3CC(CC(C3)C1)C2)c1ccc(O)cc1O	0	3	-32	6	10*	3	2	3
CCCC1CCC2(CC1)CCC2OC(=S)Nc1ccccc1Br (configuration not stated)	.	-2	0	3	3	2	.	.
CCCCN1CCCOc2cc(Br)ccc2S1(=O)=O	1	-1	-5	0	2	3	.	.
CN1CCN(NC(=O)c2ccc(Cl)s2)CC1	0	-7	13	-5	9.8*	-11	-2	3
Cn1cc(-c2nnnn2-c2ccccc2)c(=O)c2ccccc21	0	5	10	2	5	12*	-21	0
CCCCCN1CCCCC(NC(=O)C(C)(C)C)C1=O (configuration not stated)	0	-5	4	-7	1	2	.	.
CCSc1cc(C)nc2ncnn12	1	5	10	9	13*	14*	-13	-6
COC(=O)c1ccc(NC(=O)CN2CCN(c3ccccn3)CC2)cc1	1	-7	10	-2	9.9*	-87	-4	-3
COC(=O)C1CN(CCO)CCS(=O)(=O)N1Cc1cn(Cc2cccc(Cl)c2)nn1 (configuration not stated)	1	-4	6	-1	0	5	.	.
CCOC(=O)c1c(CC(C)C)csc1NC(=O)CCl	1	8	5	14	6	11*	-3	-6
SMILES	proKLK7 act	ADAM17 inh	HGIII-sPLA2 inh	ADAM10 inh	PLC-gamma1 inh	PLC-beta3 inh	PLCgamma1 ctr	PLCbeta3 conf
S=c1[nH]nc(-c2cccnc2)n1/N=C/c1ccc(Br)s1	0	6	8	7	3	7	.	.
COc1ccc(S[C@]2(C(=O)NC3CC3)CC(=O)N[C@@H]2c2ccc(OC)cc2)cc1	1	-3	11	-10	0	-2	.	.
O=C(CCC(=O)N1CCCc2ccccc21)N1CCN(S(=O)(=O)c2ccccc2)CC1	0	1	8	13	11*	10	-6	-4
O=C(OCC#CCSc1nnc(-c2cccc3ccccc23)o1)c1cc(F)c(F)c(F)c1	.	-4	1	-4	-4	0	.	.
COc1ccc(C(=O)Nc2ccc3c(c2)nc(CN2CCN(C(C)=O)CC2)n3C)cc1	0	2	3	4	8	11*	0	-1
Cn1ncc(Br)c1C(=O)N1CCc2ccccc21	-1	0	3	-7	-1	0	.	.
O=C1C=C(NCc2ccc(Cl)cc2)CC(c2ccco2)C1 (configuration not stated)	0	0	1	-5	11*	0	-10	-6
Cc1nn(S(=O)(=O)c2ccccc2)c(C)c1Sc1ccc([N+](=O)[O-])cc1	0	0	0	6	1	2	.	.
O=Cc1cc(N=Nc2ccccc2Cl)ccc1O	0	2	4	10	8	-1	.	.
Cc1cc(Nc2cccc(Cl)c2Cl)n2ncnc2n1	0	3	-3	7	13*	-1	-7	-3
COc1ccc(Cn2cc(CN3CC=CS3(=O)=O)nn2)cc1	0	-6	7	-5	-1	0	.	.
CSc1cc(SC)ncn1	-1	1	0	-18	5	12*	-6	-1
O=C(c1ccc(F)c(F)c1)N1CCC(Oc2cccnc2)CC1	1	-1	6	12	0	0	.	.
Cc1ccccc1Nc1nc(N)nc(COC(=O)c2cccc(S(=O)(=O)N(C)C)c2)n1	0	2	-4	3	2	3	.	.
C[C@H](NC(=O)[C@@H]1CSC2c3ccccc3C(=O)N21)C(=O)NCCc1ccc(F)cc1 (some centres not stated)	0	-1	-15	6	12*	-11	-8	-7
O=c1c2ccccc2c(-c2cccc(C(F)(F)F)c2)nn1-c1ccccc1	0	2	-5	2	-3	-3	.	.
CC1(C(=O)NS(=O)(=O)c2cccc(Cl)c2)CCN1C(=O)Cc1ccsc1 (configuration not stated)	1	2	-2	1	10*	2	-9	-5
COc1ccccc1/C=C/C(=O)OCC(=O)c1c[nH]c2ccccc12	-3	-11	-23	-49	-28	-36	.	.
